These results are taken from PubChem BioAssay (NCI).

This is part of a sample that, as a whole, favours compounds with a hit. Of some 83,000 tested, about 20% had one in any assay.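 Note: values are percent growth. 100 is the growth of untreated cells, values between 100 and 0 indicate rising inhibition; between -100 and 0 indicates cell death.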 Values without a mark were called inactive. Calls of active or inactive are those of the source. How the source made its calls: active means growth percent below 10; inactive means the rest.

This test concerns MDA-MB-468 breast. Description: NCI-60 one-dose screen, 48 h (100 = growth as untreated, 0 = no growth, -100 = all killed). The following applies: 10 µM unless noted.
On to `Nc1nc(Nc2ccccc2SSc2ccccc2Nc2nc(N)nc(-c3cccc(Br)c3)n2)nc(-c2cccc(Br)c2)n1`, for which the growth was 95.4%.
Take `CCc1cccc2c3c(sc12)C(c1ccc(F)cc1)C(C#N)=C(N)O3` (stereo not given): the growth is 31.2%.
With `CCN1C(=O)N(CC)C2C1NN=c1s/c(=C\c3ccc([N+](=O)[O-])cc3)c(=O)n12` (stereo not given) the figure was 7.94% (active); with `O=C(OCC(O)C(=O)NC12CC3CC(CC(C3)C1)C2)c1cccc(Br)c1` (stereo not given), 99.9%.
Turning to `Cc1c(NC(=O)CSc2nc3sc4c(c3c(=O)n2-c2ccc(Cl)cc2)CCCC4)c(=O)n(-c2ccccc2)n1C`, the growth was 89.8%.
Take `S=C(S)N1CCCC1`: the growth is 111%.
As for `COc1ccc2nc3cc(Cl)ccc3c(NCCNCC(C)O)c2c1` (stereo not given), the figure is 38.6%.
Regarding `CCCCCCCCCCCCCC[N+](C)(C)CCCCCCCCCCCCCC`, the growth was 21.4%.
`CCNC(=O)N1CCc2cc(OC)c(OCCc3ccc(OC)nc3)cc2C1c1ccc(OC)cc1C` (stereo not given): the growth is 26.7%.
Regarding `O=C1/C(=C/c2ccc(C(F)(F)F)cc2)COc2ccc(O)c(O)c21`, the growth was -36.8% (active).
In the case of `CCOCc1nc2ccccc2c(=O)[nH]1`, the growth was 98.7%.
With `COc1cc(/C=C/C(=O)c2ccc(Nc3nc(Nc4ccccc4)nc(Nc4ccc(Cl)cc4)n3)cc2)cc(OC)c1OC` the figure was 76.3%; with `Fc1cc2[nH]ncc2c2c3c(c(-c4cn[nH]c4C(F)(F)F)nc12)CCCC3`, -20.3% (active); with `O=C(NC(=S)Nc1ccc(-c2nc3ccccc3[nH]2)cc1)c1ccc2ccccc2c1`, 13.6%.
Consider `O=C1OC(c2nc3ccccc3s2)=C/C1=C\c1ccc(O)cc1`, for which the growth is 114%.
With `C#CCOc1cccc(Nc2ncnc3cc(NC(=O)CCl)ccc23)c1`, the growth was -52.5% (active).
With `O=C(CN1C=NC2C(N3CCOCC3)=NC=NC21)c1cccc2ccccc12` (stereo not given), the growth was 85.9%.
With `CCN(CC)c1ccc(CNc2cc(C)nc3ccc(OC)cc23)cc1`, the growth was 2.98% (active).
With `CCn1c(Sc2nnc(NC(=O)CSC(=S)N3CCCCC3)s2)nc2c1c(=O)n(C)c(=O)n2C` the figure was 98.7%.
With `COc1c(B(O)O)cccc1-c1nc2ccc3[nH]ncc3c2c2c1C1CCC2C1` (stereo not given), the growth was 89.9%.
With `CCN(CC)CCCNc1ccc(Nc2ccc(OC)cc2)cc1` the figure was 78.8%; with `O=S(=O)(O)CCI`, 91.8%; with `COC(=O)CCCCCn1c2ccccc2c2c3c(c4c5ccccc5[nH]c4c21)C(=O)N(O)C3=O`, 45.3%.
As for `CSC1=Nc2c(c(C)c(-c3ccccc3)n2CCCC(=O)O)C2=NC(=O)C[C@H](C)N12`, the figure is 83.7%.
As for `CCN(CC)CCCCCCNc1cc(OC)c(Cl)c2cccnc12`, the figure is 32.1%.
On to `CCn1cc(C(=O)N/N=C/c2ccc(Br)cc2)c(=O)c2cc(F)c(N3CCNC(C)C3)c(F)c21` (stereo not given), for which the growth is 82.5%.
With `CC1(C)NCCC[C@]2(C)[C@H]3CC[C@H]4[C@H]5[C@H](C(=O)/C=C/c6cccnc6)CCC[C@]5(CO)CC[C@@]4(C)[C@]3(C)CC[C@@H]12` the figure was -12.6% (active).
For the molecule `COc1ccc(C(=O)/C=C/c2ccc(Cl)cc2)cc1S(N)(=O)=O`, the growth was 57.3%.
As to `COC(=O)[C@]1(C)CCC[C@]2(C)[C@H]3C[C@H]4C(C(C)C)=C[C@]3(CC[C@H]21)[C@@H]1C(=O)CC[C@H](OCCC#N)[C@@H]14`, the growth was 70.5%.
On to `Cc1nc([N+](=O)[O-])c(Sc2nncc(-c3ccccc3)n2)n1C`, for which the growth is 29.5%.
Turning to `O=C(Cn1c2ccccc2c2ccncc21)N/N=C/c1cc(O)c(O)c(O)c1`, the growth is 111%.
With `COCC(=O)Oc1cc(-c2ccc(C)cc2C)c(OC(=O)COC)c(-c2ccc(C)cc2C)c1` the figure was -0.64% (active); with `CCSc1nc2ccccc2o1`, 111%.
`COc1ccc2c(c1)sc1nc(-c3ccccc3)c(-c3ccc(O)c(OC)c3)n12`: the growth was 107%.
As for `CN1CCN(CC#CCn2c3c(c4ccccc42)C[C@]2(C)[C@H]4CC=C5[C@@H]6CC(C)(C)CC[C@]6(C(=O)N6CCOCC6)CC[C@@]5(C)[C@]4(C)CC[C@H]2C3(C)C)CC1`, the figure is 79.4%; as for `CC(C)(C)c1ccc(S(=O)(=O)N[C@H]2CC[C@H]3[C@@H]4CCc5cc(O)c([N+](=O)[O-])cc5[C@H]4CC[C@]23C)cc1`, 99.9%.
Take `Oc1ccccc1-c1nc2c3ccccc3c3ccccc3c2o1`: the growth is 83%.
Turning to `CC(c1ccccc1)N1C(=O)CSC1=S` (stereo not given), the growth was -5.47% (active).
As for `Clc1ccc2c(OCCCN3CCOCC3)c3oc4ccccc4c3nc2c1`, the figure is 21.1%; as for `COc1ccc(-n2c(=S)sc3c(Cl)nc(C)nc32)c(OC)c1`, -19.6% (active).
